Screening data: PubChem, The Scripps Research Institute Molecular Screening Center
FBW7 activator = human FBW7 E3 ligase activation, primary screen; Q969H0; AlphaScreen FBW7–phospho-cyclin E peptide binding, activator screen; normalized activity (activation), % at 26.1 µM; actives 0.13% (n = 650,000); in the data active means normalized activity above about 1.9%;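 further: purified mutant Fbw7 with reduced substrate affinity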
TEAD-YAP inh = TEAD-YAP interaction inhibition | HEK-TIYL cells, TEAD-Gal4/YAP UAS-luciferase luminescence | inhibition, % at 9.12 µM | actives 1.4% (n = 640,000) | AID 1259422; in the data active means inhibition above about 32%;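 further: 0% = median of test compound wells and 100% = reference inhibitor wells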
MITF inh = blocks human microphthalmia-associated transcription factor. inhibition, % at 2.6 µM. AlphaScreen MITF homodimerization, bead proximity signal. actives 0.91% (n = 650,000). O75030; in the data active means inhibition above about 50%;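 further: 0% = vehicle wells with protein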
GPR151 ag = activates the human receptor GPR151; actives 1% (n = 650,000); PathHunter beta-arrestin GPR151 cells, luminescence; activation, % at 11.2 µM; Q8TDV0; in the data active means activation above about 4.9%;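 further: 0% = median of compound wells and 100% = cells with positive control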
Target sequence (Q8TDV0 whole entry, looked up): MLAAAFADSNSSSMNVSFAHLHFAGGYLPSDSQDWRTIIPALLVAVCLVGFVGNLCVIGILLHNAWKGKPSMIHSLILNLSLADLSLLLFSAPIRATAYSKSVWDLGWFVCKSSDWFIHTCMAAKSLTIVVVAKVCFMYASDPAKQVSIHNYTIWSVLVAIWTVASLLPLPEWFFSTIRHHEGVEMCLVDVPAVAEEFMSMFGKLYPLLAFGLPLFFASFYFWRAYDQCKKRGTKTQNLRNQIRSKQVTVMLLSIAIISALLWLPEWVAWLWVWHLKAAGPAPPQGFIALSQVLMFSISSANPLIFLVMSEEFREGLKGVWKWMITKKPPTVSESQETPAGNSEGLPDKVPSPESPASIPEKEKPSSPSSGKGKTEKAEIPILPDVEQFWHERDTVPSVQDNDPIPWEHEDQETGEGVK
MITF inh conf = confirmation of human MITF inhibitors; shares compounds with MITF inh; AlphaScreen MITF homodimerization, biotin/His-MITF beads; inhibition, % at 2.6 µM; actives 16% (n = 4,700); AID 1259372;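 active means inhibition above a cutoff derived from the DMSO control wells, cut at about 28% in these data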;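 further: 0% = MITF dimer wells with DMSO only; inhibitors lower the bead chemiluminescence by keeping MITF from dimerizing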
AS interf ctr = AlphaScreen optical interference, counter-screen | actives 7.6% (n = 4,700) | LysRS AlphaScreen counterscreen, signal interference, triplicate | inhibition, % at 2.6 µM | shares compounds with MITF inh | AID 1259376;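 active means inhibition above a cutoff derived from the DMSO control wells, cut at about 30% in these data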
* hit, by the source's call. Rows were chosen to be rich in hits. Some 3.4% of all compounds tested hit in one or more screens of this group.

How did Cc1ccc(S(=O)(=O)N2CCN(CC(=O)Nc3cc(Cl)ccc3C)CC2)cc1C do in these assays?
FBW7 activator: 0; TEAD-YAP inh: 3; MITF inh: 53*; GPR151 ag: 4; MITF inh conf: -10; AS interf ctr: -6

How did CC(C)C(=O)Nc1nc2ccc(F)cc2s1 do in these assays?
FBW7 activator: 0; TEAD-YAP inh: -42; MITF inh: -1; GPR151 ag: 0

How did CS(=O)(=O)N(CC(=O)NCc1ccccc1)c1ccc(Cl)c(C(F)(F)F)c1 do in these assays?
FBW7 activator: 0; TEAD-YAP inh: -11; MITF inh: -6; GPR151 ag: 0

Results for COc1ccc(C(=O)N2CCN(Cc3cc(OC)c(O)c(OC)c3)CC2)cc1 ?
FBW7 activator: 0; TEAD-YAP inh: 5; MITF inh: 26; GPR151 ag: -1

Results for O=C(NCCCN1CCCC1)c1ccccc1Cl ?
FBW7 activator: 0; TEAD-YAP inh: -3; MITF inh: 55*; GPR151 ag: 0; MITF inh conf: -1; AS interf ctr: 1

Results for C=CCNCCOCCOc1ccc(C)cc1Br ?
FBW7 activator: 0; TEAD-YAP inh: -20; MITF inh: 60*; GPR151 ag: 0; MITF inh conf: 9; AS interf ctr: 12

Results for CCc1ccc(CN2CCN(C(=O)c3ccco3)CC2)cc1 ?
FBW7 activator: 0; TEAD-YAP inh: -18; MITF inh: 51*; GPR151 ag: 1; MITF inh conf: 5; AS interf ctr: 10

What do the screens show for `CCN(CC)c1nc(NCc2ccccc2)nc(Nc2ccc(N3CCOCC3)cc2)n1`?
FBW7 activator: 0; TEAD-YAP inh: -17; MITF inh: -12; GPR151 ag: 1

Results for O=C(c1ccc(F)cc1)N1CCN(Cc2ccc(Br)cc2)CC1 ?
FBW7 activator: 0; TEAD-YAP inh: 12; MITF inh: 62*; GPR151 ag: 1; MITF inh conf: 7; AS interf ctr: 15

How did Cc1[nH][nH]c(=O)c1C(c1ccc(-c2cccc([N+](=O)[O-])c2)o1)c1c(C)[nH][nH]c1=O do in these assays?
FBW7 activator: 0; TEAD-YAP inh: 0; MITF inh: 1; GPR151 ag: 0

Results for CCc1ccc(-n2cnc3cc(C(=O)NCc4ccccc4Cl)ccc32)cc1 ?
FBW7 activator: 0; TEAD-YAP inh: 3; MITF inh: 2; GPR151 ag: 1

What do the screens show for `C=CCNCCOc1ccc(Br)cc1Cl`?
FBW7 activator: 0; TEAD-YAP inh: 1; MITF inh: 56*; GPR151 ag: 0; MITF inh conf: 7; AS interf ctr: 3

Results for COc1ccc(S(=O)(=O)N2CCN(CCNC(=O)c3ccc(OC(C)C)cc3)CC2)cc1 ?
FBW7 activator: 0; TEAD-YAP inh: 4; MITF inh: 7; GPR151 ag: 0

How did Cc1ccccc1CSc1nc2[nH]ncc2c(=O)[nH]1 do in these assays?
FBW7 activator: 0; TEAD-YAP inh: -7; MITF inh: 5; GPR151 ag: 0

Results for Fc1ccccc1C1CCN(Cc2ccncc2)CC1 ?
FBW7 activator: 0; TEAD-YAP inh: 3; MITF inh: 70*; GPR151 ag: 0; MITF inh conf: 5; AS interf ctr: 12

How did COc1ccc(C(=O)N2CCN(Cc3cccnc3)CC2)cc1 do in these assays?
FBW7 activator: 0; TEAD-YAP inh: -2; MITF inh: 67*; GPR151 ag: 1; MITF inh conf: 8; AS interf ctr: 18

Results for CCOC(=O)c1cc(CC)sc1NC(=O)c1cc([N+](=O)[O-])ccc1Cl ?
FBW7 activator: 0; TEAD-YAP inh: 6; MITF inh: 60*; GPR151 ag: 3; MITF inh conf: 5; AS interf ctr: 7

How did C=CCOc1ccc(C2/C(=C(/O)c3ccc(OCC=C)cc3C)C(=O)C(=O)N2CCCN2CCOCC2)cc1 (configuration not stated) do in these assays?
FBW7 activator: 0; TEAD-YAP inh: -4; MITF inh: -7; GPR151 ag: 2

How did COc1ccc(C(C)=O)cc1CSc1nc(NC2CCCCC2)c2ccccc2n1 do in these assays?
FBW7 activator: 0; TEAD-YAP inh: -2; MITF inh: 80*; GPR151 ag: 1; MITF inh conf: 0; AS interf ctr: -1

How did CC1(C)CC(=O)C2=C(C1)NC(=O)CC2c1ccc(C(C)(C)C)cc1 (configuration not stated) do in these assays?
FBW7 activator: 0; TEAD-YAP inh: 8; MITF inh: 70*; GPR151 ag: 0; MITF inh conf: -5; AS interf ctr: -1

Results for O=C(CCN1CCCO1)N1CCCC(CNC(=O)C2(c3ccc(Cl)cc3)CC2)C1 (configuration not stated) ?
FBW7 activator: 0; TEAD-YAP inh: 0; MITF inh: -3; GPR151 ag: -2
